The text below walks through data of the supplement of paper PMC6522484.

The structures appear in SMILES notation. Several values for one entry are separate records, joined by “and”; a condition that tells them apart may be missing. Identical values can stand only once. ± gives the standard deviation of the averaged measurements.

Assay [1] deals with DLD1. In words: cell viability (CellTiter-Glo) relative to plate median (fraction of plate median); higher = more viable cells. The conditions noted are these: 5 µM; treatment time 24 h; reporter: 7TFP. In short, it runs like this:
(§1)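 Library compounds were added at a final concentration of 5 µM for 24 h to colorectal cancer cells stably transduced with a lentiviral TCF/Wnt firefly luciferase reporter. Reported values are firefly luciferase or CellTiterGlo luminescence, normalised per well to the plate median. Each value averages two independent replicates.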
Background: Cellular ATP, detected with luciferase, serves as a proxy for viable cell number.

The subject of a further assay is HCT116. Described as above. The note with it: 5 µM; treatment time 24 h; reporter: TCF4/Wnt. Put shortly:
as §1

Assay [2] concerns SW480. The description is as above. The conditions noted are these: 5 µM; treatment time 24 h; reporter: 7TFP. In short, it runs like this:
as §1

The test system of assay [3] is DLD1. Description: TCF/Wnt firefly luciferase reporter signal relative to plate median (fraction of plate median); higher = higher Wnt reporter signal. The note with it: 5 µM; treatment time 24 h; reporter: 7TFP. In short, it runs like this: as §1
(Reporter assays use an easily measured gene product as a stand-in for the process of interest.)

Assay [4] has as its system SW480. The description is as above. The note with it: 5 µM; treatment time 24 h; reporter: 7TFP. In short, it runs like this: as §1

For `CCC(=O)O[C@]1(C(=O)CCl)[C@@H](C)C[C@H]2[C@@H]3CCC4=CC(=O)C=C[C@]4(C)[C@@]3(F)[C@@H](O)C[C@@]21C`, the results for the cell viability in the assay on DLD1 [1], with HCT116 and in the assay on SW480 [2] were 1.03 ± 0.035, 0.9775 ± 0.0078 and 1.01 ± 0.035, respectively. The “TCF/Wnt firefly luciferase reporter signal” value in the assay with DLD1 [3] amounted to 0.896 ± 0.27; in the assay on SW480 [4] it was 0.893 ± 0.027.
On to `COc1cc(O)c2c(c1)C(=O)c1cc3c(c(OC)c1C2=O)[C@@H]1CCO[C@@H]1O3` [Aversin], for which the cell viability came out at 1.24 ± 0.17 with DLD1 [1], 1.18 ± 0.021 in the assay on HCT116 and 1.12 ± 0.021 with SW480 [2]. Moreover, the “TCF/Wnt firefly luciferase reporter signal” value came out at 0.95 ± 0.059 in the assay on DLD1 [3] and 1.02 ± 0.16 in the assay on SW480 [4].
On to `COc1ccc2c(c1)OC/C(=C\c1ccc(OC)c(O)c1)C2=O`, for which the cell viability in the assay with DLD1 [1] came to 0.933 ± 0.054; in the assay with HCT116 it was 1.02; with SW480 [2], 1.03 ± 0.035. Further, the “TCF/Wnt firefly luciferase reporter signal” value with DLD1 [3] amounted to 0.972 ± 0.11; in the assay with SW480 [4] it was 0.98 ± 0.086.
Regarding `Oc1cc(O)c2c(c1)O[C@H](c1ccc(O)c(O)c1)[C@H](O)C2`, the cell viability with DLD1 [1] was 0.953 and 0.936; in the assay with HCT116, 1.03 and 0.956; with SW480 [2], 1.01 and 1.06. For the same molecule, the “TCF/Wnt firefly luciferase reporter signal” value was 0.934 and 1.07 in the assay with DLD1 [3]; 0.985 and 1.08 in the assay on SW480 [4].
In the case of `C(=C\c1ccccc1)/CN1CCN(C(c2ccccc2)c2ccccc2)CC1`, the results for the cell viability in the assay with DLD1 [1], in the assay on HCT116 and in the assay with SW480 [2] were 0.989 ± 0.072, 1.09 ± 0.021 and 1.035 ± 0.0071, respectively. Also, the “TCF/Wnt firefly luciferase reporter signal” value was 1.17 ± 0.11 with DLD1 [3] and 0.936 ± 0.15 in the assay with SW480 [4].
For the molecule `CC1=CC2C(CC1=O)C(C)=CCC2C(C)C` (stereo not given), the figures for the cell viability in the assay with DLD1 [1], in the assay with HCT116 and in the assay on SW480 [2] were 0.983 ± 0.095, 0.971 ± 0.084 and 1 ± 0.012, respectively. In addition, the “TCF/Wnt firefly luciferase reporter signal” value in the assay with DLD1 [3] amounted to 0.987 ± 0.1; in the assay with SW480 [4], 0.945 ± 0.19.
As to `CCOC(=O)c1ccc(O)cc1`, the values for the cell viability with DLD1 [1], with HCT116 and in the assay with SW480 [2] were 0.925 ± 0.019, 0.89 ± 0.056 and 1.004 ± 0.0078, respectively. The “TCF/Wnt firefly luciferase reporter signal” value amounted to 1.01 in the assay with DLD1 [3] and 0.998 ± 0.059 in the assay on SW480 [4].
On to `c1ccc(CN(CC2=NCCN2)c2ccccc2)cc1`, for which the cell viability with DLD1 [1] was found to be 0.9805 ± 0.0092; with HCT116, 1.03 ± 0.055; in the assay on SW480 [2], 1.08 ± 0.021. The figures for the “TCF/Wnt firefly luciferase reporter signal” value in the assay on DLD1 [3] and in the assay with SW480 [4] were 1.18 ± 0.05 and 1.06 ± 0.096, respectively.
As to `CCS(=O)(=O)CCn1c([N+](=O)[O-])cnc1C`, the cell viability with DLD1 [1] amounted to 0.965 ± 0.019; in the assay with HCT116, 0.975 ± 0.014; in the assay with SW480 [2] it was 1.01 ± 0.032. The “TCF/Wnt firefly luciferase reporter signal” value in the assay with DLD1 [3] came to 0.869 ± 0.0028; in the assay with SW480 [4], 0.862 ± 0.059.
`C[C@]12CC[C@@H]3c4ccc(O)cc4CC[C@H]3[C@@H]1C[C@@H](O)[C@@H]2O`: the values for the cell viability in the assay on DLD1 [1], in the assay with HCT116 and in the assay on SW480 [2] were 1.03 ± 0.035, 1.05 ± 0.057 and 1 ± 0.035, respectively. In addition, the results for the “TCF/Wnt firefly luciferase reporter signal” value in the assay on DLD1 [3] and with SW480 [4] were 1.07 ± 0.085 and 1.16 ± 0.071, respectively.
Turning to `CCOC(=O)OC(C)OC(=O)[C@@H]1N2C(=O)[C@@H](NC(=O)[C@H](N)c3ccccc3)[C@H]2SC1(C)C` (stereo not given in full), the cell viability in the assay on DLD1 [1] was found to be 1.05 ± 0.014; with HCT116, 1.01 ± 0.071; with SW480 [2] it was 1.01 ± 0.014. Also, the “TCF/Wnt firefly luciferase reporter signal” value in the assay on DLD1 [3] stood at 1.09 ± 0.12; in the assay on SW480 [4], 1.08 ± 0.035.
As for `COc1ccc2c(c1)OC[C@@H](Cc1ccc(OC)c(OC)c1)[C@@H]2O`, the cell viability came to 1.03 with DLD1 [1], 1.02 ± 0.12 in the assay with HCT116 and 0.963 ± 0.034 in the assay on SW480 [2]. The “TCF/Wnt firefly luciferase reporter signal” value in the assay on DLD1 [3] is 1 ± 0.015; in the assay with SW480 [4], 0.973 ± 0.081.
On to `COc1ccc(-c2oc3cc(OC)c(OC)c(OC)c3c(=O)c2OC)cc1OC`, for which the figures for the cell viability with DLD1 [1], in the assay with HCT116 and with SW480 [2] were 0.952 ± 0.028, 1.1 ± 0.014 and 1.06 ± 0.092, respectively. Moreover, the “TCF/Wnt firefly luciferase reporter signal” value worked out at 0.986 ± 0.049 in the assay with DLD1 [3] and 1.06 ± 0.17 with SW480 [4].
For `FC(F)(F)C(Cl)Br` (stereo not given), in that order: 0.964 ± 0.035, 0.898 ± 0.011, 0.9715 ± 0.0035, 1.02 ± 0.028 and 1.1 ± 0.092.
On to `CC(C)=CCc1c(O)cc2occ(-c3ccc4c(c3)OCO4)c(=O)c2c1O`, for which the cell viability in the assay with DLD1 [1] came to 1 ± 0.12; in the assay on HCT116, 1.05 ± 0.071; in the assay with SW480 [2], 0.972 ± 0.018. Moreover, the “TCF/Wnt firefly luciferase reporter signal” value in the assay with DLD1 [3] was 1.02 ± 0.1; in the assay with SW480 [4], 0.902 ± 0.45.
`N=C(N)NC(=N)Nc1ccccc1`: the cell viability in the assay with DLD1 [1] is 0.96 ± 0.014; with HCT116, 0.969 ± 0.034; in the assay with SW480 [2] it was 0.958 ± 0.021. Moreover, the “TCF/Wnt firefly luciferase reporter signal” value in the assay on DLD1 [3] turned out to be 0.946 ± 0.052; in the assay with SW480 [4], 0.99 ± 0.015.
For `Cc1c(C(=O)O)c(O)cc2c1C(=O)c1c(O)c([C@@H]3O[C@H](CO)[C@@H](O)[C@H](O)[C@H]3O)c(O)c(O)c1C2=O`, in that order: 0.97 ± 0.032, 1.01 ± 0.089, 0.9855 ± 0.0078, 1.08 ± 0.17 and 1.07 ± 0.14.
`O=C(O)COCCN1CCN(C(c2ccccc2)c2ccc(Cl)cc2)CC1` (stereo not given): the cell viability worked out at 0.94 ± 0.054 in the assay with DLD1 [1], 0.896 ± 0.05 in the assay on HCT116 and 0.955 ± 0.024 in the assay on SW480 [2]. Also, the “TCF/Wnt firefly luciferase reporter signal” value in the assay with DLD1 [3] is 1.04 ± 0.035; in the assay with SW480 [4], 0.915 ± 0.033.
Take `CC1=Nc2ccc(Cl)cc2S(=O)(=O)N1`: the cell viability in the assay with DLD1 [1] stood at 0.946 ± 0.016; in the assay with HCT116, 1.06 ± 0.12; in the assay on SW480 [2], 0.975 ± 0.05. Further, the figures for the “TCF/Wnt firefly luciferase reporter signal” value in the assay with DLD1 [3] and in the assay with SW480 [4] were 1.135 ± 0.0071 and 0.86 ± 0.14, respectively.
Turning to `COc1c(C)c2c(c(O)c1C/C=C(\C)CCC(=O)O)C(=O)OC2`, the cell viability worked out at 1.03 ± 0.12 with DLD1 [1], 0.802 ± 0.03 in the assay on HCT116 and 1.03 ± 0.065 in the assay with SW480 [2]. Besides, the “TCF/Wnt firefly luciferase reporter signal” value with DLD1 [3] was 1.045 ± 0.0071; in the assay with SW480 [4], 1.14 ± 0.11.
Regarding `CC(=O)Oc1c(-c2ccccc2)oc2c(CC=C(C)C)c3c(c(OC(C)=O)c2c1=O)C=CC(C)(C)O3`, the values for the cell viability with DLD1 [1], in the assay with HCT116 and in the assay with SW480 [2] were 1.05 ± 0.057, 1.11 ± 0.11 and 1.02 ± 0.028, respectively. The “TCF/Wnt firefly luciferase reporter signal” value in the assay with DLD1 [3] is 0.855 ± 0.044; in the assay with SW480 [4], 0.972 ± 0.036.
Regarding `CN(C)CC[C@@H](c1ccc(Cl)cc1)c1ccccn1`, the cell viability was 1.01 and 0.901 in the assay on DLD1 [1]; 0.96 and 1.04 in the assay on HCT116; 0.968 and 1.01 with SW480 [2]. Further, the “TCF/Wnt firefly luciferase reporter signal” value in the assay with DLD1 [3] is 0.862 and 1.08; in the assay with SW480 [4], 0.778 and 1.05.
Take `CC(C)C[C@@H]1NC(=O)CNC1=O` [Cyclo(leucylglycyl)]: the cell viability stood at 0.991 ± 0.042 with DLD1 [1], 1.05 ± 0.057 in the assay with HCT116 and 0.949 ± 0.072 in the assay on SW480 [2]. Also, the “TCF/Wnt firefly luciferase reporter signal” value in the assay with DLD1 [3] was 0.956 ± 0.028; with SW480 [4], 0.935 ± 0.044.
As for `NC(C(=O)O)C(O)C(=O)O` (stereo not drawn) [d,l-threo-3-HYDROXYASPARTIC ACID], the cell viability in the assay with DLD1 [1] turned out to be 0.923 ± 0.036; in the assay on HCT116, 1.09 ± 0.11; with SW480 [2] it was 0.949 ± 0.044. The “TCF/Wnt firefly luciferase reporter signal” value with DLD1 [3] is 1.14 ± 0.27; with SW480 [4], 1.15 ± 0.064.
For `COc1cc(C)c2c(c1C=O)Oc1c(c(C)c(O)c3c1C(O)OC3=O)OC2=O` (stereo not given), in that order: 0.951 ± 0.015, 0.956 ± 0.028, 1.06 ± 0.014, 0.949 ± 0.16 and 0.927 ± 0.077.
For `Cn1c(=O)[nH]c(=O)c2[nH]cnc21` the same measures were 0.955 ± 0.026, 0.8635 ± 0.0064, 0.967 ± 0.032, 1.09 ± 0.17 and 1.16 ± 0.042.
Take `Cc1c(C(N)=O)cc([N+](=O)[O-])cc1[N+](=O)[O-]`: the cell viability with DLD1 [1] worked out at 0.985 ± 0.035; in the assay on HCT116 it was 0.926 ± 0.15; in the assay on SW480 [2] it was 0.981 ± 0.056. The “TCF/Wnt firefly luciferase reporter signal” value in the assay on DLD1 [3] was found to be 0.9 ± 0.05; with SW480 [4], 0.9925 ± 0.0064.
Take `CC1(C)[C@@H](O[C@H]2O[C@H](C(=O)O)[C@@H](O)[C@H](O)[C@H]2O[C@@H]2O[C@H](C(=O)O)[C@@H](O)[C@H](O)[C@H]2O)CC[C@]2(C)[C@H]3C(=O)C=C4[C@@H]5C[C@@](C)(C(=O)O)CC[C@]5(C)CC[C@@]4(C)[C@]3(C)CC[C@@H]12`: the figures for the cell viability in the assay on DLD1 [1], in the assay on HCT116 and with SW480 [2] were 1.04 ± 0.042, 1.14 and 1.02 ± 0.03, respectively. The “TCF/Wnt firefly luciferase reporter signal” value worked out at 1.22 ± 0.13 with DLD1 [3] and 1.16 ± 0.092 in the assay on SW480 [4].
